FBW7 act: FBW7 E3 ligase activators, primary screen, biochemical, AlphaScreen, human | 0.13% of 650,000 active | AID 1259310, 2017 | AlphaScreen FBW7–phospho-cyclin E peptide binding, activator screen | normalized activity (activation), % at 26.1 µM | F-box/WD repeat-containing protein 7 (Homo sapiens), Q969H0; in the data active = normalized activity above about 1.9%;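 also: purified mutant Fbw7 with reduced substrate affinity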
GPR151 ag: activators of human GPR151, primary screen, cell-based, PathHunter beta-arrestin, luminescence; G-protein coupled receptor 151 (Homo sapiens), Q8TDV0; PathHunter beta-arrestin GPR151 cells; activation, % at 11.2 µM; 1% of 650,000 active; AID 1508602, 2020; in the data active = activation above about 4.9%;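 also: 0% = median of compound wells and 100% = cells with positive control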
Target sequence (Q8TDV0 whole entry, looked up): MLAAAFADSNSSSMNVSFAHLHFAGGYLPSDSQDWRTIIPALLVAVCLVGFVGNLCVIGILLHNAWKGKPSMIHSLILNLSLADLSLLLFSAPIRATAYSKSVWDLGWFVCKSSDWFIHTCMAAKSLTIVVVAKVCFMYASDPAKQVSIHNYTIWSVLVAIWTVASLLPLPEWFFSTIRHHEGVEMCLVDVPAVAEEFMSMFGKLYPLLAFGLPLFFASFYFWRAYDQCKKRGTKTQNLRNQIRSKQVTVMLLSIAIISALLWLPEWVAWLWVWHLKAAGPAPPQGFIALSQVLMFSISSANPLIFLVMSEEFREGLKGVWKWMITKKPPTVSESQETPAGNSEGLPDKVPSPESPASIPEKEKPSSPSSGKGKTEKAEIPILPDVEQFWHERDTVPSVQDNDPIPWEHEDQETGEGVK
TEAD-YAP inh: TEAD-YAP interaction inhibition, primary screen, TEAD-YAP interaction inhibitor project, luminescence, HEK-TIYL cells; TEAD-Gal4/YAP UAS-luciferase luminescence; inhibition, % at 9.12 µM; 1.4% of 640,000 active; in the data active = inhibition above about 32%;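 also: 0% = median of test compound wells and 100% = reference inhibitor wells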
MITF inh: MITF inhibitors, primary screen, biochemical, AlphaScreen, human; Microphthalmia-associated transcription factor (Homo sapiens), O75030; AlphaScreen MITF homodimerization, bead proximity signal; inhibition, % at 2.6 µM; 0.91% of 650,000 active; AID 1259374, 2018; in the data active = inhibition above about 50%;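 also: 0% = vehicle wells with protein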
GPR151 conf act: GPR151 activators, triplicate retest, confirmation, cell-based, PathHunter beta-arrestin, luminescence | shares compounds with GPR151 ag | GPR151 PathHunter beta-arrestin cells, 90 min; % of EA-reagent control over plate median | activation, % at 11.2 µM | 6,700 tested, under 10 active;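 active = mean percent activation across replicates above the confirmation screen cutoff of 4.91%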
GPR119 counter: GPR119 activators in beta-arrestin cells, counter-screen for GPR151 activator project, cell-based, PathHunter beta-arrestin, luminescence, triplicate; shares compounds with GPR151 ag; 90 min; 0 = compound-well median, 100 = enzyme-acceptor control; activation, % at 11.2 µM; 0.3% of 6,700 active;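 active = mean percent activation in the counterscreen above 29.09%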;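 also: counterscreen on off-target GPR119 to flag nonselective hits from the GPR151 activator screen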
Numbers without * were called inactive; / = no result given. Shown are actives, neighbours in structure and some others; about 3.5% of the full set was active somewhere.

SMILES	FBW7 act	GPR151 ag	TEAD-YAP inh	MITF inh	GPR151 conf act	GPR119 counter
O=C(Nc1ccc(N2CCOCC2)cc1)c1ccnc(N2CCOCC2)c1	0	5.5*	-8	10	-1	6
COc1ccccc1NC(=O)C1Sc2nnc(C)n2NC1c1ccc(Cl)cc1 (centres undefined)	0	-1	-1	9	/	/
NC(=O)c1ccc(-c2nc3ccc(C(=O)NCCOc4ccccc4)cc3s2)cc1	0	5.7*	-33	-2	0	-3
CC(C)CC(=O)NC(=S)Nc1ccc(N(C)C)cc1	0	1	-42	18	/	/
NC(=O)c1cc2cc(Cl)ccc2oc1=Nc1ccccc1	0	5.8*	7	6	0	-3
COC(=O)c1ccccc1NC(=O)COc1ccc(C)cc1Br	0	-1	-57	-14	/	/
COc1ccc(Cl)cc1N1CC(C(=O)Nc2c(C)cccc2C)CC1=O (centres undefined)	0	8.3*	-1	-2	0	3
CCSc1nc2sccn2c(=O)c1C(=O)Nc1cccc(C(F)(F)F)c1	-1	1	2	-2	/	/
CCN(CC)C(=O)C1CCCN(c2cc(C(=O)NCc3nc4ccccc4[nH]3)ccn2)C1 (centres undefined)	0	6.6*	2	2	0	-2
CCOc1ccc(/C(O)=C2/C(=O)C(=O)N(CCN(CC)CC)C2c2ccc(OC)c(OC)c2)cc1C (centres undefined)	0	6.6*	-10	0	0	-5
CC1C(=O)Nc2ccc(S(=O)(=O)Nc3ccc(Cl)cc3F)cc2NC1=O (centres undefined)	0	-1	4	4	/	/
Cc1cc2nnc(SCC(=O)Nc3sc4c(c3C#N)CCCCC4)n2c2ccccc12	0	5.9*	-2	12	1	13
N#C/C(C(=O)N1CCCC1)=c1/s/c(=C\c2ccccn2)c(=O)n1-c1ccccc1	0	0	8	3	/	/
COc1ccc(-c2noc(CN3CCN(c4ccc(F)cc4)CC3)n2)c(OC)c1OC	0	6.5*	0	11	0	-9
Cc1ccc(CNC(=O)c2nnc(Cc3cccc(Cl)c3)o2)cc1	0	7.4*	3	-2	0	5
Cc1cc(C)nc(NNS(=O)(=O)c2ccc(Cl)cc2)n1	0	5.9*	0	4	2	7
CCOC(=O)N1CCN(S(=O)(=O)c2ccc(C(=O)Nc3ccc(C(C)=O)cc3)cc2)CC1	0	1	-11	-4	/	/
Cc1ccccc1C(=O)Nc1nc2cc3c(cc2s1)OCO3	0	-4	-57	2	/	/
O=C(Nc1ccc(I)cc1)c1cccc(S(=O)(=O)N2CCOCC2)c1	0	2	8	12	/	/
O=C1CC(=O)Nc2cc(S(=O)(=O)Nc3ccc(F)cc3F)ccc2N1	0	-1	9	13	/	/
CN1CCN(C(=O)/C=C/c2c(Cl)cccc2Cl)CC1	0	7.2*	3	6	0	5
CCN(CC)CC(=O)Nc1cccc(OC)c1	0	3	-1	1	/	/
C=CCSc1nc2sc3c(c2c(=O)n1-c1ccccc1)CCc1ccccc1-3	0	0	11	-7	/	/
CC(C)(C)OC(=O)C(Cl)(C(=O)OC(C)(C)C)c1ncc([N+](=O)[O-])cc1[N+](=O)[O-]	0	14*	55*	5	0	13
Cc1cccc(C(=O)NNC(=O)C2CCCO2)c1 (centres undefined)	0	7.3*	-3	-2	0	0
SMILES	FBW7 act	GPR151 ag	TEAD-YAP inh	MITF inh	GPR151 conf act	GPR119 counter
CN1CCN(CC(=O)N/N=C\c2ccsc2)CC1	0	1	1	26	/	/
COc1ccc(NC(=O)c2ccccc2Br)cc1[N+](=O)[O-]	0	0	-13	2	/	/
O=C(Nc1nc(-c2ccc(Cl)cc2Cl)cs1)c1cc(Cl)ccc1[N+](=O)[O-]	0	0	5	-1	/	/
COc1ccc(C2/C(=C(/O)c3ccc(C)cc3)C(=O)C(=O)N2CCCC(=O)O)c(OC)c1 (centres undefined)	0	7.8*	8	-9	1	10
COc1cc(N)c(Cl)cc1C(=O)OCCOc1ccc(Br)cc1	0	20*	4	7	-1	0
CC(C)OCCCNc1ncnc(N)c1[N+](=O)[O-]	0	7.7*	40*	7	0	-8
CC(C)(C)C#CC1(F)C2CCCCC21 (centres undefined)	0	1	9	0	/	/
Cc1noc(C)c1-c1nc(N)c2ncn(Cc3ccc(C(F)(F)F)cc3)c2n1	0	5.8*	-15	12	-1	-9
NC(=O)/C(=C/c1cccc([N+](=O)[O-])c1)NC(=O)c1ccco1	0	6.8*	-1	-6	1	-4
COc1ccc(C(=O)NNC(=O)CSc2ncn[nH]2)cc1	0	11*	2	15	0	-2
CN1CCN(CCCCOc2ccccc2C=O)CC1	0	0	3	16	/	/
O=C1/C(=C/c2cn(Cc3ccc(Cl)cc3Cl)nc2-c2ccccc2)Sc2ccccc21	0	2	-30	10	/	/
O=C(Nc1ccccc1Cl)c1csc(-n2cccc2)n1	0	5.7*	-50	1	0	1
CCC(=O)NC(=S)Nc1ccc(NC(=O)c2ccc(OC)cc2)cc1	0	6.6*	8	-9	0	7
COc1ccc(CCn2c(-c3ccc(Br)cc3)cn3c4c(=O)n(C)c(=O)n(C)c4nc23)cc1OC	0	0	0	-2	/	/
C/C(=C\c1ccccc1)CN1CCC(C(=O)NC(C)C)CC1	0	5.1*	10	44	-1	-5
CCOC(=O)C1CCCN(C(=O)Cc2c(F)cccc2Cl)C1 (centres undefined)	0	0	-4	-3	/	/
CN1CCN(c2ccc(-c3cc(C(=O)NCc4cccc(C(F)(F)F)c4)ccn3)cc2)CC1	0	2	-9	-1	/	/
COc1c(Cl)cc(C(=O)Nc2cccc(C(=O)O)c2)cc1Cl	0	5.7*	-26	6	1	17
O=C(/C=C/c1cccs1)OCC(=O)c1ccc2c(c1)OCCO2	0	0	5	10	/	/
COc1ccc2c(c1)O[C@H](c1ccc3c(c1)OCO3)C(OC(=O)NCc1ccc3c(c1)OCO3)C2=O (some centres undefined)	0	10*	/	3	1	1
Cc1ccc(CC(=O)O/N=C(\N)Cc2cccc3ccccc23)cc1	0	5.5*	10	7	0	-4
